Test results as given in PubChem BioAssay (EPA / NIEHS).
Active and inactive are the calls of the source. How the source made its calls: active means hit-call score of the fitted dose curve at least 0.9, where 1 is the maximum; inactive means score below 0.9.

How the values were obtained:
[1] = ATG_E_Box_CIS: Attagene CIS-FACTORIAL HepG2 Assay for human Enhancer Box (E-box) (AID 2282936); conditions: HepG2 E-box cis-reporter transcription, actives raise or lower the signal
How it was run: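 Cells: HepG2 (human liver), transient MRTU transfection. Exposure 24 h. RNA → oligo(dT) RT → PCR → 6-FAM label → HpaI → CE. Activity fitted both directions relative to DMSO.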

[2] = ATG_M_61_CIS: Attagene CIS-FACTORIAL HepG2 Assay for M61 Transcription Factor (Internal Marker) (AID 2282937); conditions: HepG2 Attagene CIS-FACTORIAL M61 internal marker reporter; actives raise or lower the signal
How it was run: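 Readout: fluorescent reporter mRNA fragments resolved by capillary electrophoresis after RT-PCR. Transiently transfected human HepG2 cells carried MRTU constructs reporting endogenous TF activity; 24 h chemical exposure; gain or loss of signal fitted relative to DMSO.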

[3] = ATG_EGR_CIS: Attagene CIS-FACTORIAL HepG2 Assay for human Early Growth Response 1 (EGR1) (AID 2282938); conditions: HepG2 Attagene CIS-FACTORIAL EGR reporter mRNA; actives raise or lower the signal
How it was run: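 Read-out: fluorescent reporter-mRNA fragments resolved by capillary electrophoresis after RT-PCR, 24 h post-dose in transiently transfected HepG2. Endogenous transcription-factor activity reported via cis-element-regulated reporter units; gain or loss fitted relative to DMSO.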

[4] = ATG_M_19_CIS: Attagene CIS-FACTORIAL HepG2 Assay for M19 Transcription Factor (Internal Marker) (AID 2282939); conditions: HepG2 Attagene CIS-FACTORIAL M19 internal marker reporter; actives raise or lower the signal
How it was run: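 In this multiplexed cell assay, transiently transfected HepG2 reporter units report endogenous transcription-factor activity; after 24 hours of treatment, labelled reporter cDNA fragments are quantified by capillary electrophoresis and fitted bidirectionally against DMSO.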

[5] = ATG_ERE_CIS: Attagene CIS-FACTORIAL HepG2 Assay for Estrogen Response Element (ERE) (AID 2282940); conditions: HepG2 ERE cis-reporter, Attagene RNA transcript; actives raise or lower the signal
How it was run: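 Measuring endogenous transcription factor output, the assay doses transfected HepG2 cells for 24 hours and quantifies reporter transcripts by fluorescent RT-PCR and capillary electrophoresis, with DMSO as baseline.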

[6] = ATG_Ets_CIS: Attagene CIS-FACTORIAL HepG2 Assay for human Erythroblast Transformation Specific (ETS) (AID 2282941); conditions: HepG2 ETS cis-reporter transcription, actives raise or lower the signal
How it was run: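 Steps: transfect HepG2 with multiple reporter units; treat compound 24 h; isolate RNA, DNase-treat, reverse-transcribe; PCR-amplify, label with 6-FAM, digest with HpaI; separate by capillary electrophoresis. Activity fitted both directions versus DMSO.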

[7] = biological target: Hepatocyte nuclear factor 3-beta (Homo sapiens) (UniProt Q9Y261); assay: ATG_FoxA2_CIS: Attagene CIS-FACTORIAL HepG2 Assay for human Forkhead box A2 (FOXA2) (AID 2282942); conditions: HepG2 cis-reporter transcription factor activity, 24 h; actives raise or lower the signal
Hepatocyte nuclear factor 3-beta (Homo sapiens), sequence (Q9Y261 whole entry, looked up): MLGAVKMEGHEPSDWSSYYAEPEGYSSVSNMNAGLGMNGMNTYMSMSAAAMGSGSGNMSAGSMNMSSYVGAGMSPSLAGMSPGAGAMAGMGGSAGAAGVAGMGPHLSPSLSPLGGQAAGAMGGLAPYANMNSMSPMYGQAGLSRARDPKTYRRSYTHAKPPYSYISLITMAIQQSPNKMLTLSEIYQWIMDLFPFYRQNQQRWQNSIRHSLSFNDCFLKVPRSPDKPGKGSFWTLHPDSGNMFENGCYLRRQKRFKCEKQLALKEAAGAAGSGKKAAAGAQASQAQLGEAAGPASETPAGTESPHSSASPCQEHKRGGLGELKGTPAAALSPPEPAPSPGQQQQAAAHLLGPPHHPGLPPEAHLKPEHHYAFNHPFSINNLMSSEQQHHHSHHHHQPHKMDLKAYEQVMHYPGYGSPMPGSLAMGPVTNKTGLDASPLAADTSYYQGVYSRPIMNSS
How it was run: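 Readout: fluorescent reporter transcripts resolved by capillary electrophoresis after RT-PCR. Transiently transfected HepG2, 24 h compound exposure, endogenous TF activity at cis promoter elements. Gain or loss of signal fitted relative to DMSO.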

[8] = ATG_FoxO_CIS: Attagene CIS-FACTORIAL HepG2 Assay for human Forkhead box O (FoxO) (AID 2282943); conditions: HepG2 Attagene cis-reporter, FoxO element, mRNA; actives raise or lower the signal
How it was run: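 Endogenous transcription factor activity read from multiplexed cis-promoter reporter transcripts in transiently transfected HepG2, 24 h after dosing. Reporter RNA measured via RT-PCR plus capillary electrophoresis of FAM-labeled products; gain or loss relative to DMSO.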

[9] = ATG_GATA_CIS: Attagene CIS-FACTORIAL HepG2 Assay for human GATA Binding Protein (AID 2282944); conditions: HepG2 GATA cis-element reporter, Attagene multiplex mRNA; actives raise or lower the signal
How it was run: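 Measures endogenous transcription factor-driven reporter mRNA in HepG2 cells transiently carrying cis-regulated constructs. 24 h dosing; RNA via oligo(dT) reverse transcription, PCR, HpaI digestion, capillary electrophoresis; fitted relative to DMSO.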

[10] = ATG_GLI_CIS: Attagene CIS-FACTORIAL HepG2 Assay for human Zinc Finger Protein GLI1 (AID 2282945); conditions: HepG2, Attagene cis-factorial reporter mRNA, GLI element; actives raise or lower the signal
How it was run: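 Bidirectional curve fits relative to DMSO, using reporter mRNA levels from RT-PCR plus capillary electrophoresis. Cells were HepG2 transiently carrying cis-regulated reporter constructs, harvested 24 h after dosing.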

[11] = ATG_GRE_CIS: Attagene CIS-FACTORIAL HepG2 Assay for human Glucocorticoid Response Elements (GRE) (AID 2282947); conditions: HepG2 GRE cis-reporter, Attagene multiplex mRNA; actives raise or lower the signal
How it was run: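 Transient MRTU transfection of human HepG2 liver cells; cis-regulated reporters report endogenous factors. 24 h dosing → RNA isolation → RT-PCR → 6-FAM primer extension → HpaI cut → CE fragment analysis. Bidirectional fit, DMSO negative control.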

[12] = ATG_ISRE_CIS: Attagene CIS-FACTORIAL HepG2 Assay for human Interferon Regulatory Factor 1 (IRF1) binding to an Interferon-Stimulated Response Element (ISRE) (AID 2282948); conditions: HepG2 ISRE cis-reporter (Attagene), mRNA transcription readout; actives raise or lower the signal
How it was run: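 Transfected HepG2 (multiple reporter transcription units, cis elements) dosed 24 h. RNA → oligo(dT) RT → PCR → 6-FAM primer extension → HpaI → CE. DMSO = negative control/baseline.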

[13] = ATG_M_32_CIS: Attagene CIS-FACTORIAL HepG2 Assay for M32 Transcription Factor (Internal Marker) (AID 2282949); conditions: HepG2 Attagene cis-factorial M32 reporter, mRNA; actives raise or lower the signal;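 further: background control marker of the multiplexed CIS panel rather than a real target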
How it was run: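 Fluorescent capillary electrophoresis peaks of HpaI-digested, FAM-labelled RT-PCR reporter products give the signal. Source: transiently transfected human liver HepG2 cells, 24 h after chemical dosing; bidirectional fitting against DMSO.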

[14] = ATG_M_06_CIS: Attagene CIS-FACTORIAL HepG2 Assay for M06 Transcription Factor (Internal Marker) (AID 2282950); conditions: HepG2 Attagene CIS-FACTORIAL M06 internal marker reporter; actives raise or lower the signal
How it was run: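 One of many multiplexed endpoints: HepG2 reporter mRNA after 24 h dosing, detected by RT-PCR and capillary electrophoresis fluorescence; gain or loss of signal analysed against DMSO.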

[15] = biological target: Hypoxia-inducible factor 1-alpha (Homo sapiens) (UniProt Q16665); assay: ATG_HIF1a_CIS: Attagene CIS-FACTORIAL HepG2 Assay for human Hypoxia Inducible Factor 1 (HIF1A) (AID 2282951); conditions: HepG2 Attagene cis-factorial HIF1a reporter transcription; actives raise or lower the signal
Hypoxia-inducible factor 1-alpha (Homo sapiens), sequence (Q16665 whole entry, looked up): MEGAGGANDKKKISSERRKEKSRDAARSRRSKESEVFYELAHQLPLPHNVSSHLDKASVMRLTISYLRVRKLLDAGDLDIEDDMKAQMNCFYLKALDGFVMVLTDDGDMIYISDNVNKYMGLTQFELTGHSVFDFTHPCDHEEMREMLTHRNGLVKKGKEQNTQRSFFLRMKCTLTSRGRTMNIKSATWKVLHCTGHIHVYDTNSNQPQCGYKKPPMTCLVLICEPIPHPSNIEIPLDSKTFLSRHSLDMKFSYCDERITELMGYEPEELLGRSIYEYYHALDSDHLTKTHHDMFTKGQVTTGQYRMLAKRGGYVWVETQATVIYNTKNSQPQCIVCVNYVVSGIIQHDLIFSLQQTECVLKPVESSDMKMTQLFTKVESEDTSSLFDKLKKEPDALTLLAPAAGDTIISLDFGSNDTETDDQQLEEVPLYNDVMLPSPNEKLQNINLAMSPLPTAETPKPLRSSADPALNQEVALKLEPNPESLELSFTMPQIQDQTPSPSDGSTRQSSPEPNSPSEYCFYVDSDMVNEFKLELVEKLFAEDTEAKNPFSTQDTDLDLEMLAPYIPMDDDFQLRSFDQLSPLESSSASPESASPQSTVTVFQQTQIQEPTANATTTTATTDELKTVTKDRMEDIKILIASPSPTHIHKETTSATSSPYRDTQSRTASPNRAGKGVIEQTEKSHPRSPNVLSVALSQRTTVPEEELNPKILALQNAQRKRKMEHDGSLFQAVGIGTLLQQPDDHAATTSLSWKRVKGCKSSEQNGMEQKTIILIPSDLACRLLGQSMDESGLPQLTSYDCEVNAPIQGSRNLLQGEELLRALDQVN
How it was run: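 RT-PCR/capillary electrophoresis fluorescence readout of reporter transcripts from endogenous-TF-driven cis elements in transfected HepG2 cells, 24 h exposure; activity fitted in both directions against DMSO controls.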

[16] = biological target: Hepatocyte nuclear factor 6 (Homo sapiens) (UniProt Q9UBC0); assay: ATG_HNF6_CIS: Attagene CIS-FACTORIAL HepG2 Assay for human Hepatocyte Nuclear Factor 6 (HNF6) (AID 2282952); conditions: HepG2 Attagene cis-factorial HNF6 reporter transcription; actives raise or lower the signal
Hepatocyte nuclear factor 6 (Homo sapiens), sequence (Q9UBC0 whole entry, looked up): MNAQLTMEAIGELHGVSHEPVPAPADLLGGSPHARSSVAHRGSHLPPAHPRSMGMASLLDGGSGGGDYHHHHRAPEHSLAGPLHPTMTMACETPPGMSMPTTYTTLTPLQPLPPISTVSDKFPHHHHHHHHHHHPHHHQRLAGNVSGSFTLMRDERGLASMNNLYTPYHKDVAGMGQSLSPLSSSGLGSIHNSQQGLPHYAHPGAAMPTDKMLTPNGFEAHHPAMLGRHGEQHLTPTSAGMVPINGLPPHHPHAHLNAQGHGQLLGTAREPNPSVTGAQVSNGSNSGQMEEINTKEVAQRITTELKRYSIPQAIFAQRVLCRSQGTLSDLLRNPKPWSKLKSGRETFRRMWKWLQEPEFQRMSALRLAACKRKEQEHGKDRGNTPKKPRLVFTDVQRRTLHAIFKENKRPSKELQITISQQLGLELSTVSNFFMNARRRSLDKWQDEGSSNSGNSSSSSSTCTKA
How it was run: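 HepG2 cells transiently transfected with cis-element-driven multiple reporter transcription units, dosed 24 h; reporter mRNA quantified by RT-PCR, FAM primer extension, HpaI digestion and capillary electrophoresis; bidirectional fit versus DMSO baseline.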

[17] = biological target: Heat shock factor protein 1 (Homo sapiens) (UniProt Q00613); assay: ATG_HSE_CIS: Attagene CIS-FACTORIAL HepG2 Assay for human Heat Shock Transcription Factor 1 (HSE) (AID 2282953); conditions: HepG2 HSE cis-reporter, Attagene RNA transcription; actives raise or lower the signal
Heat shock factor protein 1 (Homo sapiens), sequence (Q00613 whole entry, looked up): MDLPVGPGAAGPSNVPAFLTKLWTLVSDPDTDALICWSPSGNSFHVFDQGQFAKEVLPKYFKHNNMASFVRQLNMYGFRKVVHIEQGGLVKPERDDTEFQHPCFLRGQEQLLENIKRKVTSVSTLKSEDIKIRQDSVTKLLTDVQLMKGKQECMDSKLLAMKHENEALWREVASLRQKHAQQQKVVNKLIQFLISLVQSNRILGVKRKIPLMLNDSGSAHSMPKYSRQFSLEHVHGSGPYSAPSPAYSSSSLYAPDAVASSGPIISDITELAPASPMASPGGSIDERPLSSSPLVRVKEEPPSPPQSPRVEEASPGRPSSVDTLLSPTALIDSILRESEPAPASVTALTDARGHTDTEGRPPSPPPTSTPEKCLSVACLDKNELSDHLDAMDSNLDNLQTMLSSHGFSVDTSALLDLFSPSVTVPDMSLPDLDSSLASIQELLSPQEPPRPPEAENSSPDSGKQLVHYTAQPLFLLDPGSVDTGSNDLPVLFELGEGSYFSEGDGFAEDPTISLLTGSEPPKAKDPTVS
How it was run: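 Using HepG2 with transfected cis-driven reporter constructs, compound effects on endogenous factor activity are scored as reporter mRNA change at 24 h. Detection: RT-PCR, HpaI digestion, capillary electrophoresis; bidirectional fitting to DMSO.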

[18] = ATG_MRE_CIS: Attagene CIS-FACTORIAL HepG2 Assay for human Metal Responsive Element (MRE) (AID 2282954); conditions: HepG2 MRE cis-reporter transcription, Attagene multiplex; actives raise or lower the signal
How it was run: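 Transient MRTU transfection of HepG2 (FuGene 6); 24 h dosing; total RNA → oligo(dT) RT, PCR, 6-FAM primer extension, HpaI cut, CE. Bidirectional fit vs DMSO.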

[19] = ATG_PBREM_CIS: Attagene CIS-FACTORIAL HepG2 Assay for human Phenobarbital-responsive Enhancer Module (PBREM) (AID 2282955); conditions: HepG2 PBREM cis-reporter, Attagene multiplexed transcription; actives raise or lower the signal
How it was run: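 Reporter mRNA read by RT-PCR, 6-FAM primer extension, HpaI digestion and capillary electrophoresis. Transfected HepG2 cells, 24 h compound exposure. Gain or loss of signal fitted bidirectionally relative to DMSO baseline.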

Measured: AC50

O=C(O)CCCCCCCCCC(=O)O
active: [5] 22 µM
not listed: [19]
inactive: all other assays above

c1c[nH]cn1
not listed: [19]
inactive: all other assays above

Cc1cccc(OCCOc2cccc(C)c2)c1
inactive: all assays above

O=C(C=Cc1ccccc1)OCc1ccccc1
inactive: all assays above

CC(C)c1ccc(C#N)cc1
inactive: all assays above

CN(C)c1ccc(C(=N)c2ccc(N(C)C)cc2)cc1
active: [1] 56.6 µM | [3] 1.36 µM | [7] 0.721 µM | [12] 23 µM | [15] 0.816 µM | [17] 29.4 µM | [18] 6.69 µM | [19] 7.5 µM
inactive: all other assays above

CC(=O)Nc1ccc2c(c1)Cc1cc(NC(C)=O)ccc1-2
inactive: all assays above

OCCNCc1ccccc1
not listed: [16]
inactive: all other assays above
